Data as given in PubChem BioAssay (EPA / NIEHS).
Active and inactive are the calls of the source. Rule for the calls: active = hit-call score of the fitted dose curve at least 0.9, where 1 is the maximum; inactive = score below 0.9.

Assay: ATG_PPRE_CIS: Attagene CIS-FACTORIAL HepG2 Assay for human Peroxisome Proliferator-activated Response Element (PPRE) (AID 2282958)
Details: HepG2 PPRE cis-element reporter, Attagene transcription factor profiling; actives raise or lower the signal
Method in brief: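 PPRE activity in HepG2: transient cis-reporter transfection, 24 h compound incubation, reporter mRNA by RT-PCR and CE fluorescence; gain/loss fitted against DMSO.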

| Compound | outcome | AC50 |
| --- | --- | --- |
| COC(=O)NS(=O)(=O)c1ccc(N)cc1 | inactive |  |
| CC(C)(C)C(=O)C(Oc1ccc(Cl)cc1)n1cncn1 (stereo unspecified) |  | 50 µM (active) |
| Cc1c(COC(=O)[C@@H]2[C@H](/C=C(\Cl)C(F)(F)F)C2(C)C)cccc1-c1ccccc1 | inactive |  |
| CCOC(=O)C(C)OC(=O)c1cc(Oc2ccc(C(F)(F)F)cc2Cl)ccc1[N+](=O)[O-] (stereo unspecified) |  | 11.7 µM (active) |
| CCN(CC)c1nc(C)cc(OP(=S)(OC)OC)n1 |  | 34.1 µM (active) |
| COCC(=O)N(c1c(C)cccc1C)C(C)C(=O)OC (stereo unspecified) | inactive |  |
| CCCCC(C#N)(Cn1cncn1)c1ccc(Cl)cc1 (stereo unspecified) | inactive |  |
| Nc1cnn(-c2ccccc2)c(=O)c1Cl | inactive |  |
| CC(C)C1(C)N=C(c2ncccc2C(=O)O)NC1=O (stereo unspecified) | inactive |  |
| N#Cc1c(Cl)cccc1Cl | inactive |  |
| CCNC(=O)NC(=O)C(C#N)=NOC | inactive |  |
| Cc1cc(C)nc(Nc2ccccc2)n1 |  | 16.7 µM (active) |
| CC(C)=CC1C(C(=O)OCc2coc(Cc3ccccc3)c2)C1(C)C (stereo unspecified) |  | 11.2 µM (active) |
| COCc1cnc(C2=NC(C)(C(C)C)C(=O)N2)c(C(=O)O)c1 (stereo unspecified) | inactive |  |
| CCOc1nc(F)cc2nc(S(=O)(=O)Nc3c(Cl)cccc3Cl)nn12 | inactive |  |
| CCN(CC)C(=O)C(C)Oc1cccc2ccccc12 (stereo unspecified) |  | 50 µM (active) |
| CS(=O)(=O)c1cc(C(F)(F)F)ccc1C(=O)c1cnoc1C1CC1 | inactive |  |
| CNC(=O)N(C)c1nnc(C(C)(C)C)s1 | inactive |  |

| Compound | outcome | AC50 |
| --- | --- | --- |
| COC(=O)NC(=S)Nc1ccccc1NC(=S)NC(=O)OC |  | 34 µM (active) |
| CCOP(=O)(OCC)Oc1nc(Cl)c(Cl)cc1Cl |  | 29.9 µM (active) |
| CC(C)N1C(=O)N(c2ccccc2)CSC1=NC(C)(C)C | inactive |  |
| COP(=S)(OC)SCn1nnc2ccccc2c1=O | inactive |  |
| O=C(Nc1ccccc1-c1ccc(Cl)cc1)c1cccnc1Cl | inactive |  |
| O=P(O)(O)CCCl | inactive |  |
| C=CCOC(=O)C(C)(C)OC(=O)c1cc(-n2c(=O)cc(C(F)(F)F)n(C)c2=O)ccc1Cl | inactive |  |
| O=c1n(Cl)c(=O)n(Cl)c(=O)n1Cl | inactive |  |
| Clc1nc(Cl)nc(Nc2ccccc2Cl)n1 |  | 18.7 µM (active) |
| CC1(C)CON(Cc2ccccc2Cl)C1=O |  | 50 µM (active) |
| COC(=O)c1c(C(F)F)nc(C(F)(F)F)c(C2=NCCS2)c1CC(C)C |  | 50 µM (active) |
| CO/N=C(/C1=NOCCO1)c1ccccc1Oc1ncnc(Oc2ccccc2Cl)c1F | inactive |  |
| CCOc1cc(C(C)(C)C)ccc1C1COC(c2c(F)cccc2F)=N1 (stereo unspecified) | inactive |  |
| CCSC(=O)N1CCCCCC1 | inactive |  |
| COc1cc(OC)nc(NC(=O)NS(=O)(=O)c2ncccc2OCC(F)(F)F)n1 | inactive |  |
| CSC(=O)c1c(C(F)F)nc(C(F)(F)F)c(C(=O)SC)c1CC(C)C | inactive |  |
| CC(C)Oc1cccc(NC(=O)c2ccccc2C(F)(F)F)c1 |  | 21.3 µM (active) |
| CN=C=S |  | 18.3 µM (active) |
